Assay results reported in the supplement of paper PMC12494721.
Counter-ions that a name gives are not always drawn.

What follows are compounds tested on Ruminococcus gnavus DSM 108212 (assay: fold change of Tryptamine concentration vs plate DMSO controls (fold change (ratio)); higher = more amine produced, active = hit call of the paper (significant change in both replicates, either direction)). Settings: incubation time: 27 h, anaerobic, 37 °C.
In short: (§1)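 Extracts of whole anaerobic mGAM cultures were analysed for amines by LC–triple-quadrupole MS with dynamic MRM and external calibration curves, with drift corrected within batch. Four gut strains were grown at 37 °C for 27 h in 80 µL wells with compounds at 20 µM final, sweeteners at 50 µM final. Each value expresses fold change over plate DMSO controls. The average of 2 biological replicates is shown.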

Structure (SMILES)	fold change of Tryptamine concentration
CCCc1nc2c(C)cc(-c3nc4ccccc4n3C)cc2n1Cc1ccc(-c2ccccc2C(=O)O)cc1 [Telmisartan] (20 µM)	0.966 (inactive)
CNC(C)CCC=C(C)C (centres undefined) [Isometheptene mucate] (20 µM)	1.01 (inactive)
O=C1CCC(N2C(=O)c3ccccc3C2=O)C(=O)N1 (centres undefined) [Thalidomide] (20 µM)	0.971 (inactive)
CCN(CC)C(=O)N1CCN(C)CC1 [Diethylcarbamazine citrate] (20 µM)	0.976 (inactive)
CCCCCCCN(CC)CCCC(O)c1ccc(NS(C)(=O)=O)cc1 (centres undefined) [Ibutilide fumarate] (20 µM)	0.952 (inactive)
CCN(CCCCOC(=O)c1ccc(OC)c(OC)c1)C(C)Cc1ccc(OC)cc1 (centres undefined) [Mebeverine hydrochloride] (20 µM)	0.985 (inactive)
N=C(N=C(N)N)N1CCOCC1 [Moroxidine hydrochloride] (20 µM)	1.18 (inactive)
O=c1[nH]c(=O)n([C@H]2C[C@H](O)[C@@H](CO)O2)cc1I [Idoxuridine] (20 µM)	1.05 (inactive)
Cc1cc(C2CCCCC2)n(O)c(=O)c1 [Ciclopirox ethanolamine] (20 µM)	1.02 (inactive)
CC[N+](C)(C)Cc1ccccc1Br [Bretylium tosylate] (20 µM)	1.03 (inactive)

The compounds below were run on Escherichia coli IAI1 (assay: fold change of Putrescine concentration vs plate DMSO controls (fold change (ratio)); higher = more amine produced, active = hit call of the paper (significant change in both replicates, either direction)). Settings: incubation time: 27 h, anaerobic, 37 °C.
In short: as §1

Structure (SMILES)	fold change of Putrescine concentration
CC1CC(OC(=O)C(O)c2ccccc2)CC(C)(C)C1 (centres undefined) [Cyclandelate] (20 µM)	0.959 (inactive)
COc1ccc(C(=O)CC(=O)c2ccc(C(C)(C)C)cc2)cc1 [Avobenzone] (20 µM)	0.998 (inactive)
Cc1nc2ccccc2n1Cc1ccc(Cl)cc1 [Chlormidazole] (20 µM)	0.947 (inactive)
Cn1nnnc1SCC1=C(C(=O)O)N2C(=O)[C@@H](NC(=O)[C@H](O)c3ccccc3)[C@H]2SC1 [Cefamandole sodium salt] (20 µM)	0.968 (inactive)
CCN1CCC[C@H]1CNC(=O)c1c(O)c(Cl)cc(Cl)c1OC [Raclopride] (20 µM)	1.19 (inactive)
O=c1oc2ccccc2c(O)c1Cc1c(O)c2ccccc2oc1=O [Dicumarol] (20 µM)	0.993 (inactive)
S=C([S-])NCCNC(=S)[S-].S=C([S-])NCCNC(=S)[S-].[Mn+2].[Zn+2] (20 µM)	1.02 (inactive)
CC(NCCC(c1ccccc1)c1ccccc1)c1ccccc1 (centres undefined) [Fendiline hydrochloride] (20 µM)	1.18 (inactive)
Nc1ccc(S(=O)(=O)Nc2nccs2)cc1 [Sulfathiazole] (20 µM)	0.955 (inactive)
CC(=O)/N=c1/sc(S(N)(=O)=O)nn1C [Methazolamide] (20 µM)	0.979 (inactive)
Oc1ccccc1O [Catechol] (20 µM)	1.02 (inactive)
COc1cc(C(=O)NS(=O)(=O)c2ccccc2C)ccc1Cc1cn(C)c2ccc(NC(=O)OC3CCCC3)cc12 [Zafirlukast] (20 µM)	0.977 (inactive)
COc1nc(N)nc2c1ncn2[C@@H]1O[C@H](CO)[C@@H](O)[C@@H]1O [Nelarabine] (20 µM)	1.01 (inactive)
O=C(NCc1ncc(C(F)(F)F)cc1Cl)c1c(Cl)cccc1Cl (20 µM)	1.01 (inactive)
CCc1oc2ccccc2c1C(=O)c1cc(Br)c(O)c(Br)c1 [Benzbromarone] (20 µM)	0.989 (inactive)
Nc1nc(=O)[nH]cc1F [Flucytosine] (20 µM)	0.875 (inactive)
CC[N+](CC)(CC)CCOc1cccc(OCC[N+](CC)(CC)CC)c1OCC[N+](CC)(CC)CC [Gallamine triethiodide] (20 µM)	1.06 (inactive)
COc1cc(C)nc(-n2nc(C)cc2OC)n1 [Epirizole] (20 µM)	0.949 (inactive)
COc1ccccc1O [Guaiacol] (20 µM)	0.994 (inactive)
COc1cccc2c1C(=O)c1c(O)c3c(c(O)c1C2=O)C[C@@](O)(C(=O)CO)C[C@@H]3O[C@H]1C[C@H](N)[C@@H](O)[C@H](C)O1 [Epirubicin hydrochloride] (20 µM)	1.07 (inactive)

Structure (SMILES)	fold change of Putrescine concentration
Cc1onc(-c2ccccc2)c1C(=O)N[C@@H]1C(=O)N2[C@@H]1SC(C)(C)[C@@H]2C(=O)O [Oxacillin sodium] (20 µM)	0.949 (inactive)
CCCOc1cc(N)ccc1C(=O)OCCN(CC)CC [Propoxycaine hydrochloride] (20 µM)	0.956 (inactive)
OC[C@H]1O[C@H](O[C@H]2O[C@H](CO)[C@@H](O)[C@H](O)[C@H]2O)[C@H](O)[C@@H](O)[C@@H]1O [Trehalose] (50 µM)	1 (inactive)
CN1[C@@H]2CC[C@H]1C[C@@H](OC(c1ccccc1)c1ccccc1)C2 [Benztropine mesylate] (20 µM)	1.03 (inactive)
C[C@H](CCC(=O)O)[C@H]1CC[C@H]2[C@@H]3CC[C@@H]4C[C@H](O)CC[C@]4(C)[C@H]3CC[C@]12C [Lithocholic acid] (20 µM)	1.06 (inactive)
CN(C)CCC=C1c2ccccc2COc2ccccc21 [Doxepin hydrochloride] (20 µM)	1.03 (inactive)
NC[C@H]1O[C@H](O[C@H]2[C@H](O)[C@@H](O[C@H]3O[C@H](CO)[C@@H](O)[C@H](N)[C@H]3O)[C@H](N)C[C@@H]2N)[C@H](N)C[C@@H]1O [Tobramycin] (20 µM)	0.911 (inactive)
CC(=O)Oc1cccc2c1C(=O)c1c(OC(C)=O)cc(C(=O)O)cc1C2=O [Diacerein] (20 µM)	1.08 (inactive)
CCCCc1ncc(/C=C(\Cc2cccs2)C(=O)O)n1Cc1ccc(C(=O)O)cc1 [Eprosartan mesylate] (20 µM)	0.975 (inactive)
CCCc1nc2c(C)cc(-c3nc4ccccc4n3C)cc2n1Cc1ccc(-c2ccccc2C(=O)O)cc1 [Telmisartan] (20 µM)	1.04 (inactive)
CNC(C)CCC=C(C)C (centres undefined) [Isometheptene mucate] (20 µM)	0.979 (inactive)
O=C1CCC(N2C(=O)c3ccccc3C2=O)C(=O)N1 (centres undefined) [Thalidomide] (20 µM)	0.97 (inactive)
CCN(CC)C(=O)N1CCN(C)CC1 [Diethylcarbamazine citrate] (20 µM)	0.988 (inactive)
CCCCCCCN(CC)CCCC(O)c1ccc(NS(C)(=O)=O)cc1 (centres undefined) [Ibutilide fumarate] (20 µM)	1.03 (inactive)
CCN(CCCCOC(=O)c1ccc(OC)c(OC)c1)C(C)Cc1ccc(OC)cc1 (centres undefined) [Mebeverine hydrochloride] (20 µM)	1.15 (inactive)
N=C(N=C(N)N)N1CCOCC1 [Moroxidine hydrochloride] (20 µM)	0.989 (inactive)
O=c1[nH]c(=O)n([C@H]2C[C@H](O)[C@@H](CO)O2)cc1I [Idoxuridine] (20 µM)	1.18 (inactive)
Cc1cc(C2CCCCC2)n(O)c(=O)c1 [Ciclopirox ethanolamine] (20 µM)	1.06 (inactive)
CC[N+](C)(C)Cc1ccccc1Br [Bretylium tosylate] (20 µM)	1 (inactive)
